The AC50 is the midpoint of the concentration-response curve, whichever way the signal moves.

Assay [1] is described as follows: ATG_CRE_CIS: Attagene CIS-FACTORIAL HepG2 Assay for human cAMP Responsive Element (CRE) binding protein 3 (AID 2282926). The following applies: HepG2 CRE cis-reporter, Attagene multiplexed mRNA; actives raise or lower the signal. The essentials:
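HepG2 cells transiently transfected with cis-element-driven multiple reporter transcription units; CRE reporter mRNA measured 24 h after dosing by RT-PCR, 6-FAM labelling, HpaI digestion and capillary electrophoresis. Bidirectional fit versus DMSO baseline.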

The target of assay [2] is CCAAT/enhancer-binding protein beta (Homo sapiens) (UniProt P17676). Briefly: ATG_C_EBP_CIS: Attagene CIS-FACTORIAL HepG2 Assay for human CCAAT/Enhancer Binding Protein (C/EBP) beta (AID 2282927). As to conditions: HepG2 Attagene cis-factorial transcription factor reporter; actives raise or lower the signal. The essentials:
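HepG2 transiently transfected with multiplexed reporter units under cis-regulatory promoters reporting endogenous C/EBPb activity. After 24 h exposure, reporter mRNA assayed by RT-PCR, fluorescent labelling, HpaI digestion and capillary electrophoresis; bidirectional fitting versus DMSO.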

A short description of assay [3]: ATG_CMV_CIS: Attagene CIS-FACTORIAL HepG2 Assay for human CMV (Internal Marker) (AID 2282928).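 Note: endpoint acts as a background internal control marker rather than a target.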 As to conditions: HepG2 CMV promoter reporter, transcription factor profiling; actives raise or lower the signal. The procedure, abridged:
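HepG2 cells transiently transfected with multiple cis-regulated reporter units; 24 h compound exposure. Reporter mRNA quantified by RT-PCR, 6-FAM primer-extension labeling, HpaI digestion and capillary electrophoresis; bidirectional fitting against DMSO baseline.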

Assay [4] is described as follows: ATG_DR4_LXR_CIS: Attagene CIS-FACTORIAL HepG2 Assay for human Liver X Receptor (LXR), DR4 submotif (AID 2282929). As to conditions: HepG2 Attagene DR4 cis-reporter, mRNA transcription; actives raise or lower the signal. The procedure, abridged:
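HepG2 cells were transiently transfected with multiple cis-regulated reporter units and dosed for 24 hours. The DR4 reporter mRNA was quantified by RT-PCR, 6-FAM labelling and capillary electrophoresis. Bidirectional fits used DMSO as baseline.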

For assay [5], the target named is Aryl hydrocarbon receptor (Homo sapiens) (UniProt P35869). Briefly: ATG_Ahr_CIS: Attagene CIS-FACTORIAL HepG2 Assay for human Aryl Hydrocarbon Receptor (Ahr) (AID 2282930). The following applies: HepG2 AhR cis-factorial reporter transcription; actives raise or lower the signal. The procedure, abridged: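 HepG2 cells transiently transfected with cis-element-driven multiplexed reporter units; endogenous AhR activity read as reporter mRNA 24 h after dosing, via RT-PCR, 6-FAM labelling, HpaI digestion and capillary electrophoresis. Bidirectional fit relative to DMSO.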
Chain of Aryl hydrocarbon receptor (Homo sapiens) (P35869 whole entry, looked up): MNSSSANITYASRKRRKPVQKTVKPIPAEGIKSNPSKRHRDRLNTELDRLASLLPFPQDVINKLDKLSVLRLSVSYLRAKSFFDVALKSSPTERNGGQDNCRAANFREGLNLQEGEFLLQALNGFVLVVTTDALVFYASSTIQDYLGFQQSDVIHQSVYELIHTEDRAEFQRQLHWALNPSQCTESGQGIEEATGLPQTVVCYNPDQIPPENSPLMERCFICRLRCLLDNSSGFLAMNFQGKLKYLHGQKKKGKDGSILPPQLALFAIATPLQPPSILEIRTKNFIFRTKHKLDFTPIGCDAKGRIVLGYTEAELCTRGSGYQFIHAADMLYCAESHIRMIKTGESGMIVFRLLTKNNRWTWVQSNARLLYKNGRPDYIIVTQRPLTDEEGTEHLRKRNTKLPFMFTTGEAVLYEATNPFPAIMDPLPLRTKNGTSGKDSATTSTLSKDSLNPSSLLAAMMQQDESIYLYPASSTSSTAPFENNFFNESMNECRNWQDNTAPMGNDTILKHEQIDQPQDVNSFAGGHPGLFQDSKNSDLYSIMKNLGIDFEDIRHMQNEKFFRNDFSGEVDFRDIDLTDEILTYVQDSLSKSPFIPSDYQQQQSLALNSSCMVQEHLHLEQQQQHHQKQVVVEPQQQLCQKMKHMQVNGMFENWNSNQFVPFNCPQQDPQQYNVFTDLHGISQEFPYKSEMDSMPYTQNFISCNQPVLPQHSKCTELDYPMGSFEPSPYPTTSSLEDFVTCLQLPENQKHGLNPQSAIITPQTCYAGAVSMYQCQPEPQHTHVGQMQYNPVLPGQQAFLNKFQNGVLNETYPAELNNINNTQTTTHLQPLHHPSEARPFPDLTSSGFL

The nature of assay [6]: ATG_AP_1_CIS: Attagene CIS-FACTORIAL HepG2 Assay for human Activator Protein 1 (AP-1) (AID 2282931). As to conditions: HepG2 Attagene cis-factorial AP-1 reporter mRNA; actives raise or lower the signal. The procedure, abridged:
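HepG2 cells transiently transfected with cis-element-driven reporter transcription units, dosed for 24 hours. Reporter mRNA measured by RT-PCR, 6-FAM labelling, HpaI digestion and capillary electrophoresis. Bidirectional fitting against DMSO baseline.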

Assay [7] in a line: ATG_AP_2_CIS: Attagene CIS-FACTORIAL HepG2 Assay for human Activator Protein 2 (AP-2) (AID 2282932). The following applies: HepG2 AP-2 cis-reporter, Attagene transcription factor profiling; actives raise or lower the signal. The procedure, abridged: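 Multiplexed mRNA reporter assay in HepG2: cis-regulated units report endogenous factor activity after 24 h treatment. Fluorescence from capillary electrophoresis of RT-PCR products gives the signal, with DMSO as baseline.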

The nature of assay [8]: ATG_BRE_CIS: Attagene CIS-FACTORIAL HepG2 Assay for human Bone Morphogenetic Protein (BMP) Response Element (BRE) (AID 2282933). The following applies: HepG2 BMP response element reporter, Attagene transcription factor profiling; actives raise or lower the signal. The procedure, abridged: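 After a 24 h chemical treatment, transiently transfected HepG2 cells were lysed for RNA; reporter transcripts were quantified by fluorescent RT-PCR and capillary electrophoresis, normalised to DMSO.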

Assay [9] addresses Retinoic acid receptor alpha (Homo sapiens) (UniProt P10276). Put plainly: ATG_DR5_RAR_CIS: Attagene CIS-FACTORIAL HepG2 Assay for human Retinoic Acid Receptor Alpha (RARE), DR5 submotif (AID 2282934).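 For AC50: reporter responds to endogenous RAR alpha beta and gamma in HepG2 not RARA alone.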 The following applies: HepG2 Attagene cis-factorial RARE DR5 reporter, mRNA; actives raise or lower the signal. The essentials: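 HepG2 cells transiently transfected with multiplexed reporter units; DR5 cis-element drives reporter through endogenous transcription factors. After 24 h dosing, reporter mRNA quantified by RT-PCR, fluorescent labeling, HpaI digestion and capillary electrophoresis; bidirectional fitting versus DMSO.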

Assay [10] concerns the target Transcription factor E2F1 (Homo sapiens) (UniProt Q01094). Put plainly: ATG_E2F_CIS: Attagene CIS-FACTORIAL HepG2 Assay for human E2F Transcription Factor 1 (AID 2282935). The following applies: HepG2 Attagene cis-reporter, E2F reporter RNA transcripts; actives raise or lower the signal. The procedure, abridged:
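Measures reporter transcript levels via RT-PCR with capillary electrophoresis detection in HepG2 cells harboring cis-regulated reporter units; 24 h post-dose; bidirectional curve fitting with DMSO as baseline.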

Activity calls are given as the source filed them. Rule for the calls: active = hit-call score of the fitted dose curve at least 0.9, where 1 is the maximum; inactive = score below 0.9.

Chain of CCAAT/enhancer-binding protein beta (Homo sapiens) (P17676 whole entry, looked up): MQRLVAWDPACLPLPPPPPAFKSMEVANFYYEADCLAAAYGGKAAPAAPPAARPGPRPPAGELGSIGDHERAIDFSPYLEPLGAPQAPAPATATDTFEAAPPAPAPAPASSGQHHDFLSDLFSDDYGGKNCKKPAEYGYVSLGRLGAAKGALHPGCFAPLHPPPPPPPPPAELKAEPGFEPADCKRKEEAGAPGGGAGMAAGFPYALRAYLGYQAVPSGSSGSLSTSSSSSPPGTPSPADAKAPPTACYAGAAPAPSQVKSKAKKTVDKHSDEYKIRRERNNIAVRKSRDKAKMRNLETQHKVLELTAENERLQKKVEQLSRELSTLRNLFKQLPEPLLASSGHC
Chain of Transcription factor E2F1 (Homo sapiens) (Q01094 whole entry, looked up): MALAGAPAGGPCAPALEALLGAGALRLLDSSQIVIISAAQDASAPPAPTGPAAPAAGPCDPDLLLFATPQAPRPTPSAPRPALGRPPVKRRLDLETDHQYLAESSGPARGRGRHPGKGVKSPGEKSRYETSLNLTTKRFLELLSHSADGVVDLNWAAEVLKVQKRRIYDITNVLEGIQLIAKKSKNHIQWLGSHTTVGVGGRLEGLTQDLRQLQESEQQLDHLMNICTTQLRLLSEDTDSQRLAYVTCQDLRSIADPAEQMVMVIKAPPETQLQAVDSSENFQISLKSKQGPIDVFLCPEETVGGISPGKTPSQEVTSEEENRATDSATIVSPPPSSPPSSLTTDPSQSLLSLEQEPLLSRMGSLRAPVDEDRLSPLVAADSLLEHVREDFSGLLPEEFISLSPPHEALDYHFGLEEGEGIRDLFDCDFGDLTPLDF
Chain of Retinoic acid receptor alpha (Homo sapiens) (P10276 whole entry, looked up): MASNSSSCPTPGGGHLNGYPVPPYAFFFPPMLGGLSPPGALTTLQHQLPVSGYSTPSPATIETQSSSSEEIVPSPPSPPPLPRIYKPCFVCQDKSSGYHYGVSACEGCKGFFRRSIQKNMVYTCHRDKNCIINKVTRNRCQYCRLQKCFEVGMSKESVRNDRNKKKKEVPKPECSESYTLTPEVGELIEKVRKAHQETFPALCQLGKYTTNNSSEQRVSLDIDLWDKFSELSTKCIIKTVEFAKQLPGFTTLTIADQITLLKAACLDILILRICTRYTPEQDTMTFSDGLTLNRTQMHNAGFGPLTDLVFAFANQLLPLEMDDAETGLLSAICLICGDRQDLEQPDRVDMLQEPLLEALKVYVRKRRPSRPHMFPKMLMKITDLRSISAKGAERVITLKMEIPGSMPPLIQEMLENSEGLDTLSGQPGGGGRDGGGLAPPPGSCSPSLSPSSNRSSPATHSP

For `O=C(O)CCCC[C@@H]1SC[C@@H]2NC(=O)N[C@@H]21`, the compound was called inactive in assay [1], in assay [2], in [3], in [4], in [5] and in [6]. In addition, the compound was classed as inactive in assay [7], in assay [8] and in [9].

Consider `COc1ccc(C(Cl)=C(c2ccc(OC)cc2)c2ccc(OC)cc2)cc1`, for which the outcome in [1], in assay [2], in assay [3], in assay [4], in assay [5] and in [6] was inactive. The compound was called inactive in [7], in assay [8] and in [9].

Consider `C=C(C)C(=O)OCCOc1ccccc1`, for which the compound was called inactive in [1], in [2], in [3], in [4], in assay [5] and in [6]. In addition, the call in assay [7], in [8], in assay [9] and in [10] was inactive.

As to `C=CC(C)(CCC=C(C)C)OC(=O)CC(C)C` (stereo not drawn), the compound was classed as inactive in [1], in assay [2], in assay [5], in assay [7], in assay [8] and in [9]. Also, the AC50 in assay [3] was 75.3 µM (active); in assay [4], 133 µM (active); in assay [6], 119 µM (active).

Consider `CCCCCCCCCCCSCC(=O)O`, for which the result in [1], in assay [2], in assay [3], in assay [5], in [6] and in [7] was inactive. For the same compound, the result in assay [8] was inactive. Also, the AC50 in assay [4] was 48.8 µM (active); in assay [9] it was 2.13 µM (active).

`COC(=O)c1cc(Cl)ccc1[N+](=O)[O-]`: the call in assay [1], in assay [2], in assay [3], in assay [4], in assay [5] and in [6] was inactive. Besides, the outcome in assay [7], in [8] and in assay [9] was inactive.

Turning to `CC(C)COC(=O)C=Cc1ccccc1`, the result in [1], in [2], in assay [3], in assay [4], in assay [5] and in assay [7] was inactive. Further, the outcome in assay [8] and in [9] was inactive. In addition, the AC50 in assay [6] was 139 µM (active).

Regarding `CN(C)CCCN(C)C`, the result in assay [1], in assay [2], in assay [3], in assay [4], in assay [5] and in assay [6] was inactive. In addition, the compound was classed as inactive in assay [7], in [8] and in assay [9].

As for `CC1=NC(C)OC1C` (stereo not drawn), the compound was called inactive in assay [1], in [2], in assay [4], in assay [5], in assay [7] and in assay [8]. Moreover, the outcome in assay [9] and in assay [10] was inactive. Besides, the results for the AC50 in assay [3] and in [6] were 153 µM (active) and 100 µM (active), respectively.

On to `C=COCCCC`, for which the call in assay [1], in [2], in [3], in assay [4], in [5] and in [6] was inactive. The compound was classed as inactive in assay [7], in [8] and in assay [9].

With `CCc1nccnc1C`, the compound was called inactive in [1], in assay [2], in assay [3], in assay [4], in assay [5] and in [6]. Moreover, the compound was called inactive in assay [7], in assay [8], in assay [9] and in assay [10].

Turning to `CC(=O)Nc1nnc(S(N)(=O)=O)s1`, the compound was called inactive in assay [1], in assay [2], in assay [3], in assay [4], in [5] and in [6]. Further, the call in [7], in assay [8] and in [9] was inactive.

For the compound `CC1=NN(c2cc(S(=O)(=O)O)ccc2Cl)C(=O)C1N=Nc1ccccc1` (stereo not drawn), the call in assay [1], in assay [2], in [3], in [4], in [6] and in assay [7] was inactive. In addition, the outcome in [8] and in assay [9] was inactive. In assay [5], the AC50 was 0.541 µM (active).

In the case of `C=C[C@](C)(O)CC[C@@H]1[C@@]2(C)CCCC(C)(C)[C@@H]2CC[C@@]1(C)O`, the result in [1], in assay [2], in [3], in assay [4], in [5] and in [6] was inactive. In addition, the call in [7], in assay [8], in assay [9] and in assay [10] was inactive.

For the compound `O=C(/C=C/C=C/c1ccc2c(c1)OCO2)N1CCCCC1`, the call in [1], in assay [2], in [3], in assay [5], in assay [6] and in assay [7] was inactive. Further, the compound was called inactive in assay [9] and in [10]. The AC50 in [4] is 72.6 µM (active); in assay [8] it was 176 µM (active).

For `COc1ccc([C@@H]2CC(=O)c3c(O)cc(O[C@@H]4O[C@H](CO[C@@H]5O[C@@H](C)[C@H](O)[C@@H](O)[C@H]5O)[C@@H](O)[C@H](O)[C@H]4O)cc3O2)cc1OC`, the compound was called inactive in [1], in assay [2], in assay [3], in [4], in assay [5] and in assay [6]. For the same compound, the call in assay [7], in [8], in assay [9] and in [10] was inactive.

Turning to `CC1OC1C1CCC2(C)OC2C1` (stereo not drawn), the compound was called inactive in assay [1], in [2], in assay [3], in [4], in [5] and in assay [6]. The call in [7], in [8], in assay [9] and in assay [10] was inactive.

For `Cc1cc(O)c(Cl)c(C)c1Cl`, the outcome in assay [1], in assay [2], in assay [4], in assay [5], in assay [6] and in assay [7] was inactive. Moreover, the compound was classed as inactive in assay [8], in assay [9] and in [10]. In assay [3], the AC50 is 23.9 µM (active).

On to `CCN(CC)c1ccc(C(=O)c2ccccc2C(=O)O)c(O)c1`, for which the call in [1], in [2], in [3], in assay [4], in assay [5] and in assay [6] was inactive. Besides, the compound was called inactive in assay [7], in [8], in assay [9] and in assay [10].

Consider `c1ccc2c(c1)ccc1ncccc12`, for which the compound was called inactive in [1], in [2], in assay [4], in assay [6] and in assay [10]. Further, the AC50 in assay [3] was 19.2 µM (active); in [5], 7.77 µM (active); in assay [7], 178 µM (active); in assay [8], 76.4 µM (active); in [9], 58 µM (active).

Regarding `Cc1ccc(OC(=O)CC(C)C)cc1`, the compound was called inactive in [1], in [2], in assay [3], in assay [4], in assay [5] and in assay [6]. Also, the call in [7], in [8] and in [9] was inactive.

Take `CCO[Si](C)(OCC)OCC`: the call in assay [1], in assay [2], in assay [3], in [4], in [5] and in assay [6] was inactive. For the same compound, the result in assay [7], in assay [8] and in [9] was inactive.

The values above are taken from PubChem BioAssay (EPA / NIEHS).
